Compound activity deposited in PubChem by Broad Institute.
MITF inh = MITF inhibition. 0.28% of 37,000 active. AID 2240. TRPM1 promoter luciferase, luminescence, 24 h. inhibition, % (no concentration beside the values); in the data active means inhibition above about 85%; inconclusive means no clear call, values can overlap the other calls; inactive means below about 68%;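 further: human melanocyte line stably carrying TRPM1 promoter luciferase reporter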
NOMO-1 viab = STK33 inhibitor candidate reducing NOMO-1 cell viability; NOMO-1 AML viability, CellTiter-Glo luminescence, 72 h; inhibition, % (concentration not given with the values); 7.5% of 37,000 active; in the data active means inhibition above about 80%; inconclusive means no clear call, values can overlap the other calls
Hedgehog inh = blocks Sonic Hedgehog signaling; Shh-LIGHT2 Gli-luciferase reporter, 30 h; inhibition, % (concentration not given with the values); 2.1% of 22,000 active; AID 2313;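 active means mean inhibition across valid replicates above about 65%, limit read from the data; inconclusive means mean under the limit, yet half or more replicates past it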;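 further: pathway switched on by Shh-conditioned medium diluted 1 in 25 in low serum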
The depositor's hits bear a star; u = inconclusive; x = no result shown; ! = not confirmed by another sample. The list is not random: actives were taken first. Their share in the collection is about 7.9%.

SMILES	MITF inh	NOMO-1 viab	Hedgehog inh
C/C=C1/C[N+]2([O-])C3CC1C(CO)C2Cc1c3[nH]c2ccc(OC)cc12 (centres undefined)	23.7	14.7	-10.1
COc1cc2c(c(OC)c1OC)-c1cc3c(cc1[C@H](OC(C)=O)[C@H]1COC(=O)[C@@H]1C2)OCO3	26.2	106.5*	82.9*
COc1ccc2c(c1OC)C(=O)O[C@H]2[C@@H]1c2cc3c(cc2CCN1C)OCO3	10.2	24.8	-39.4
N#CC(C#N)=Cc1cc(O)c(O)c(O)c1	-9.9	45.4	41.9
CC(C)(CN)CNc1ccc([N+](=O)[O-])c2cccnc12	20.3	73.0	x
O=C1C=C2C=C[C@@H]3C[C@@]2(O1)[C@H]1CCCCN31	25.2	90.5*	72.1*
C/C=C(/C)C(=O)OC1CCN2CC=C(COC(=O)C(O)(C(C)O)C(C)(C)O)C12 (centres undefined)	9.0	3.9	-3.3
N#CC(CCN1CCN(c2ccccc2)CC1)(c1ccccc1)c1ccccc1	-4.8	55.3	-29.1
CC(=O)OC1CCC2(C)C(=CCC3C4CCC(=O)C4(C)CCC32)C1 (centres undefined)	-1.9	9.8	-9.3
C=CC(C)(C)[C@@]12C[C@H]3C(=O)N/C(=C\c4cnc[nH]4)C(=O)N3[C@@H]1Nc1ccccc12	-10.7	2.6	9.2
COc1ccc2c3c4n(c2c1)[C@@H](C=C(C)C)OOC(C)(C)C[C@@H]4N1C(=O)[C@@H]2CCCN2C(=O)[C@]1(O)[C@H]3OCC=C(C)C	29.5	55.6	12.0
CC(C)c1cc2c(cc1O)[C@@]1(C)CCCC(C)(C)[C@@H]1CC2	-12.5	u	-4.6
COc1ccc2c3c([nH]c2c1)C(C)=NCC3	11.7	7.8	-16.4
CC(=O)OC[C@]12CCC(C)=C[C@H]1O[C@@H]1[C@H](O)[C@@H](OC(C)=O)[C@@]2(C)[C@]12CO2	92.0*	108.9*	109.4*
Cc1ccc2cc3c(ccc4ccccc43)c3c2c1CC3	-5.4	18.2	-73.2
N#CC(C#N)=Cc1ccc(O)cc1	-3.0	86.7*	56.6
COc1ccc2c3c1O[C@H]1[C@@H](O)C=C[C@H]4C(C2)N(C)CCC341 (some centres undefined)	x	x	3.8
C/C=C(/C)C(=O)O[C@H]1C(C)=C2[C@H]([C@@H]1OC(=O)CCCCC)[C@@](C)(OC(C)=O)C[C@H](OC(=O)CCC)[C@@]1(O)[C@H]2OC(=O)[C@@]1(C)O	69.3	99.4*	105.1*
CC(=O)Nc1ccc(Cc2ccc(NC(C)=O)cc2)cc1	-11.2	25.3	-38.9
CN1Cc2c(ccc3c2OCO3)C2C(O)Cc3cc4c(cc3C21)OCO4 (centres undefined)	22.9	104.5*	82.1*
C=C1[C@@H](C)[C@H]2[C@H](Cc3ccccc3)NC(=O)[C@]23OC(=O)/C=C\[C@H](O)CCC[C@@H](C)C/C=C/[C@H]3[C@@H]1O	21.3	120.1*	64.9*
COc1ccc2c(c1)[C@]13CCCC[C@@H]1[C@H](C2)N(C)CC3	-2.3	14.4	34.6
CCC(=O)O[C@H]1CCC2C3CCC4=CC(=O)CC[C@]4(C)C3CC[C@@]21C (some centres undefined)	-2.5	4.5	-3.3
COC(C/C=C/C=C/CC/C=C\CC(C)/C=C\C(=C/C(=O)O)CC(=O)O)/C(C)=C\C=C(/C)C(=O)O (centres undefined)	8.0	-11.1	-53.3
C[C@@H]1C[C@@H]([C@H](O)CC2CC(=O)NC(=O)C2)C(=O)[C@@H](C)C1	72.3	113.9*	50.0
SMILES	MITF inh	NOMO-1 viab	Hedgehog inh
O=C(CC[N+](=O)[O-])OC[C@H]1O[C@@H](O)[C@H](OC(=O)CC[N+](=O)[O-])[C@@H](OC(=O)CC[N+](=O)[O-])[C@@H]1OC(=O)CC[N+](=O)[O-]	8.7	106.0*	40.9
CCCOC(=O)c1cc2c(cn1)[nH]c1ccccc12	-26.2	4.2	-138.7
CC1=NCCc2c1[nH]c1cc(O)ccc21	1.2	5.6	79.9*!
CCN1C[C@]2(C)CC[C@H](OC)[C@@]34C2[C@H](O)C([C@@H]13)[C@@]1(OC)C[C@H](OC)[C@H]2C[C@@H]4[C@@H]1[C@H]2O	-13.2	3.6	-12.1
CNc1ccc2oc(C[C@@H]3OC4(CC[C@@H]3C)O[C@H](C(C)C(=O)c3ccc[nH]3)[C@H](C)C[C@H]4C)nc2c1C(=O)O (some centres undefined)	105.0*	119.8*	104.2*
CC1(C)C(=O)C=C[C@@]2(C)C1C(=O)C(=O)[C@]1(C)C2CC[C@@]2(C)[C@H](c3ccoc3)C[C@H]3O[C@]321 (some centres undefined)	107.9*	107.9*	-14.1
C=CC1C[N+]2([O-])CCC1CC2C(O)c1ccnc2ccccc12 (centres undefined)	x	x	-12.6
COc1ccccc1OCCCn1cc(C(=O)C(C)(C)C)c2ccccc21	12.5	37.3	x
O=C(/C=C/c1ccccc1)OCC1OC(OC2OC=CC3C(O)C4OC4(CO)C23)C(O)C(O)C1O (centres undefined)	-9.3	0.8	-15.4
OC[C@H]1O[C@@H](Oc2ccc(/C=C/c3cc(O)cc(O)c3)cc2O)[C@H](O)[C@@H](O)[C@@H]1O	x	x	-18.1
